Details in all cases: compound concentration in added solution (µM; 5 µl added to 20 µl cells): 10; 18 h
The test system of assay [1] is A431. Put plainly: LBPA endosome anti-LBPA integrated intensity (sum per cell), Z-score; higher = more LBPA staining. The procedure, abridged:
(§1)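 Duplicate 384-well imaging plates were prepared with 5 µl of 10 µM compound solution per well, and 3,500 HeLa MZ or A431 cells in 20 µl were added on top. Following 18 h of incubation and fixation in 4% PFA, cells received 6C4 anti-LBPA antibody, filipin, propidium iodide and CellTracker green. Four images per well at 20× were segmented in MetaXpress to yield per-cell integrated LBPA or filipin intensity, whole-cell or within LBPA endosomes. These intensities are reported as Z-scores normalised in AcuityXpress.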

Assay [2] deals with HeLa MZ. Described as above. The method in brief: as §1
Assay [3] relates to A431. Put plainly: whole-cell filipin (free cholesterol) integrated intensity, Z-score; higher = more cholesterol staining. The method in brief:
as §1

Assay [4] has as its system HeLa MZ. The description is as above. The method in brief:
as §1

Assay [5] has as its system A431. Put plainly: filipin (cholesterol) integrated intensity within LBPA endosomes, Z-score; higher = more cholesterol in LBPA endosomes. The procedure, abridged:
as §1

The subject of assay [6] is HeLa MZ. The description is as above. The procedure, abridged:
as §1

Structures can show the parent of a compound that is named as a salt.

Consider `c1ccc([C@H]2CN3CCSC3=N2)cc1` [Levamisole hydrochloride], for which the entries for the “LBPA endosome anti-LBPA integrated intensity (z-score)” value in assay [1] and in assay [2] were -0.398 and 0.59, respectively. In addition, the “whole-cell filipin (z-score)” value in assay [3] is -0.758; in assay [4], -0.886. The “filipin (z-score)” value in assay [5] was -0.52; in assay [6] it was -0.182.

With `CNCCCC1c2ccccc2C=Cc2ccccc21` [Protriptyline hydrochloride], the “LBPA endosome anti-LBPA integrated intensity (z-score)” value in assay [1] is 2.36; in assay [2], 2.29. Further, the “whole-cell filipin (z-score)” value in assay [3] is 1.72; in assay [4], 0.684. Moreover, the “filipin (z-score)” value in assay [5] was found to be 2.34; in assay [6], 2.5.

Consider `CC(c1cc2ccccc2s1)N(O)C(N)=O` (stereo not given) [Zileuton], for which the “LBPA endosome anti-LBPA integrated intensity (z-score)” value in assay [1] was -0.514; in assay [2], -0.465. In addition, the “whole-cell filipin (z-score)” value in assay [3] was -0.358; in assay [4] it was -0.366. Moreover, the results for the “filipin (z-score)” value in assay [5] and in assay [6] were -0.391 and -0.425, respectively.

Take `OC[C@H]1O[C@@H](Oc2ccc(O)cc2)[C@H](O)[C@@H](O)[C@@H]1O` [Arbutin]: the figures for the “LBPA endosome anti-LBPA integrated intensity (z-score)” value in assay [1] and in assay [2] were -0.459 and 0.327, respectively. In addition, the “whole-cell filipin (z-score)” value in assay [3] is -0.0729; in assay [4] it was -0.0721. The “filipin (z-score)” value in assay [5] was -0.436; in assay [6] it was -0.605.

Take `CCCCOc1ccc(OCCCN2CCOCC2)cc1` [Pramoxine hydrochloride]: the results for the “LBPA endosome anti-LBPA integrated intensity (z-score)” value in assay [1] and in assay [2] were -0.284 and 1.34, respectively. Further, the “whole-cell filipin (z-score)” value is 0.443 in assay [3] and 2.25 in assay [4]. For the same molecule, the “filipin (z-score)” value in assay [5] was -0.151; in assay [6] it was 0.197.

Consider `CC(C(=O)O)c1ccc(C(=O)c2ccccc2)s1` (stereo not given) [Tiaprofenic acid], for which the entries for the “LBPA endosome anti-LBPA integrated intensity (z-score)” value in assay [1] and in assay [2] were -0.52 and -0.291, respectively. Further, the “whole-cell filipin (z-score)” value in assay [3] was -0.49; in assay [4], 0.105. Further, the “filipin (z-score)” value in assay [5] was -0.443; in assay [6], -0.426.

With `NS(=O)(=O)c1cc2c(cc1Cl)NC(CC1CCCC1)NS2(=O)=O` (stereo not given) [Cyclopenthiazide], the “LBPA endosome anti-LBPA integrated intensity (z-score)” value was -0.58 in assay [1] and -0.971 in assay [2]. The “whole-cell filipin (z-score)” value in assay [3] was -0.203; in assay [4], -0.467. The “filipin (z-score)” value in assay [5] was -0.442; in assay [6], -0.628.

In the case of `NC(=O)c1cccnc1` [Nicotinamide], the “LBPA endosome anti-LBPA integrated intensity (z-score)” value in assay [1] was -0.398; in assay [2] it was -0.64. The “whole-cell filipin (z-score)” value was -0.512 in assay [3] and -0.013 in assay [4]. Also, the results for the “filipin (z-score)” value in assay [5] and in assay [6] were -0.419 and -0.499, respectively.

As to `CN1C(C(=O)Nc2ccccn2)=C(O)c2sccc2S1(=O)=O` [Tenoxicam], the “LBPA endosome anti-LBPA integrated intensity (z-score)” value in assay [1] was -0.541; in assay [2], -0.303. The “whole-cell filipin (z-score)” value in assay [3] was -0.432; in assay [4] it was -0.0776. For the same molecule, the “filipin (z-score)” value was -0.522 in assay [5] and -0.391 in assay [6].

For `Cc1cccc(Nc2ccccc2C(=O)O)c1C` [Mefenamic acid], the entries for the “LBPA endosome anti-LBPA integrated intensity (z-score)” value in assay [1] and in assay [2] were -0.573 and -1.34, respectively. The “whole-cell filipin (z-score)” value is -0.793 in assay [3] and -0.4 in assay [4]. The “filipin (z-score)” value in assay [5] is -0.497; in assay [6], -0.72.

`CCCCN(CCCC)CCC(O)c1cc2c(Cl)cc(Cl)cc2c2cc(C(F)(F)F)ccc12` (stereo not given) [Halofantrine hydrochloride]: the “LBPA endosome anti-LBPA integrated intensity (z-score)” value in assay [1] is 1.7; in assay [2] it was -0.119. The “whole-cell filipin (z-score)” value is 1.07 in assay [3] and -0.0402 in assay [4]. The “filipin (z-score)” value amounted to 1.04 in assay [5] and 0.413 in assay [6].

Consider `CCCNC(C)C(=O)Nc1ccccc1C` (stereo not given) [Prilocaine hydrochloride], for which the “LBPA endosome anti-LBPA integrated intensity (z-score)” value in assay [1] was -0.398; in assay [2], -0.0706. For the same molecule, the “whole-cell filipin (z-score)” value was -0.685 in assay [3] and -0.312 in assay [4]. Further, the “filipin (z-score)” value in assay [5] was -0.467; in assay [6] it was -0.406.

`CN(C)CC/C=C1/c2ccccc2COc2ccc(CC(=O)O)cc21` [Olopatadine hydrochloride]: the “LBPA endosome anti-LBPA integrated intensity (z-score)” value is -0.245 in assay [1] and 0.672 in assay [2]. Moreover, the “whole-cell filipin (z-score)” value in assay [3] turned out to be 0.305; in assay [4] it was 0.861. For the same molecule, the results for the “filipin (z-score)” value in assay [5] and in assay [6] were -0.37 and -0.275, respectively.

On to `CNCC(O)c1ccc(OC(=O)C(C)(C)C)c(OC(=O)C(C)(C)C)c1` (stereo not given) [Dipivefrin hydrochloride], for which the “LBPA endosome anti-LBPA integrated intensity (z-score)” value is 0.303 in assay [1] and -0.643 in assay [2]. The entries for the “whole-cell filipin (z-score)” value in assay [3] and in assay [4] were 1.75 and 0.0389, respectively. In addition, the “filipin (z-score)” value stood at 0.224 in assay [5] and 0.0222 in assay [6].

As for `Nc1nc2ccc(OC(F)(F)F)cc2s1` [Riluzole hydrochloride], the “LBPA endosome anti-LBPA integrated intensity (z-score)” value in assay [1] is -0.418; in assay [2] it was -0.758. Besides, the “whole-cell filipin (z-score)” value in assay [3] is -0.48; in assay [4], -0.459. Also, the “filipin (z-score)” value in assay [5] is -0.501; in assay [6], -0.474.

On to `CN(C)CCC(c1ccc(Cl)cc1)c1ccccn1` (stereo not given) [Chlorpheniramine maleate], for which the “LBPA endosome anti-LBPA integrated intensity (z-score)” value in assay [1] is -0.653; in assay [2], 0.363. In addition, the “whole-cell filipin (z-score)” value in assay [3] is -0.45; in assay [4], -0.192. Moreover, the “filipin (z-score)” value was -0.443 in assay [5] and 0.105 in assay [6].

Take `CCCCC1(COC(=O)CCC(=O)O)C(=O)N(c2ccccc2)N(c2ccccc2)C1=O` [Suxibuzone]: the “LBPA endosome anti-LBPA integrated intensity (z-score)” value in assay [1] is -0.274; in assay [2], 0.271. The results for the “whole-cell filipin (z-score)” value in assay [3] and in assay [4] were -0.0127 and 0.34, respectively. In addition, the results for the “filipin (z-score)” value in assay [5] and in assay [6] were -0.358 and -0.384, respectively.

As for `Clc1ccc(COC(Cn2ccnc2)c2ccc(Cl)cc2Cl)cc1` (stereo not given) [Econazole nitrate], the “LBPA endosome anti-LBPA integrated intensity (z-score)” value in assay [1] was 0.0817; in assay [2], 1.63. The “whole-cell filipin (z-score)” value worked out at 0.484 in assay [3] and 0.898 in assay [4]. For the same molecule, the “filipin (z-score)” value was -0.0604 in assay [5] and 0.606 in assay [6].

Take `CC(C)NNC(=O)c1ccncc1` [Iproniazide phosphate]: the “LBPA endosome anti-LBPA integrated intensity (z-score)” value in assay [1] is -0.439; in assay [2] it was -0.948. Besides, the “whole-cell filipin (z-score)” value in assay [3] is -0.562; in assay [4], -0.228. For the same molecule, the “filipin (z-score)” value in assay [5] was -0.44; in assay [6] it was -0.477.

`NC[C@H]1O[C@H](O[C@H]2[C@H](O)[C@@H](O[C@H]3O[C@H](CO)[C@@H](O)[C@H](N)[C@H]3O)[C@H](N)C[C@@H]2N)[C@H](N)C[C@@H]1O` [Tobramycin]: the “LBPA endosome anti-LBPA integrated intensity (z-score)” value in assay [1] is -0.535; in assay [2], -1.57. The “whole-cell filipin (z-score)” value was -0.669 in assay [3] and -0.773 in assay [4]. Further, the “filipin (z-score)” value is -0.528 in assay [5] and -0.681 in assay [6].

In the case of `CC1(C)S[C@@H]2[C@H](NC(=O)[C@H](N)c3ccc(O)cc3)C(=O)N2[C@H]1C(=O)O` [Amoxicillin], the “LBPA endosome anti-LBPA integrated intensity (z-score)” value is -0.419 in assay [1] and 0.0287 in assay [2]. For the same molecule, the “whole-cell filipin (z-score)” value in assay [3] was -0.393; in assay [4], -0.0853. Further, the “filipin (z-score)” value in assay [5] is -0.524; in assay [6] it was -0.539.

As for `CC(Oc1c(Cl)cccc1Cl)C1=NCCN1` (stereo not given) [Lofexidine], the “LBPA endosome anti-LBPA integrated intensity (z-score)” value in assay [1] is -0.44; in assay [2], 0.792. In addition, the “whole-cell filipin (z-score)” value was -0.761 in assay [3] and -0.717 in assay [4]. Further, the figures for the “filipin (z-score)” value in assay [5] and in assay [6] were -0.424 and -0.23, respectively.

`CCOC(=O)C1=C(C)NC(C)=C(C(=O)OC)C1c1cccc([N+](=O)[O-])c1` (stereo not given) [Nitrendipine]: the “LBPA endosome anti-LBPA integrated intensity (z-score)” value in assay [1] was -0.341; in assay [2], 0.238. Further, the “whole-cell filipin (z-score)” value was -0.283 in assay [3] and 0.00443 in assay [4]. Also, the results for the “filipin (z-score)” value in assay [5] and in assay [6] were -0.327 and -0.297, respectively.

For `O=C(O)c1cn(-c2ccc(F)cc2)c2cc(N3CCNCC3)c(F)cc2c1=O` [Sarafloxacin], the entries for the “LBPA endosome anti-LBPA integrated intensity (z-score)” value in assay [1] and in assay [2] were -0.35 and -0.0848, respectively. Also, the “whole-cell filipin (z-score)” value in assay [3] was 0.000583; in assay [4], -0.426. Further, the “filipin (z-score)” value is -0.428 in assay [5] and -0.434 in assay [6].

Regarding `CCCCNc1ccc(C(=O)OCCN(C)C)cc1` [Tetraca? hydrochloride], the “LBPA endosome anti-LBPA integrated intensity (z-score)” value in assay [1] is -0.207; in assay [2], 0.761. The “whole-cell filipin (z-score)” value in assay [3] is -0.403; in assay [4], -0.308. Besides, the “filipin (z-score)” value is -0.238 in assay [5] and 0.182 in assay [6].

For the origin of these results see the supplement of paper PMC6607015.
